Source: PubChem BioAssay AID2289 (National Center for Advancing Translational Sciences (NCATS), 2010)
Screen size: about 340,000 compounds; about 3,300 (0.97%) were called active. Not shown: some 9% with an inconclusive outcome. Calls follow the shape of the dose curve; as a rule, active = well fitted inhibition curve with a large enough effect; inconclusive = small, poorly fitted or top-dose-only effect, or effect the other way; inactive = flat fitted curve, though single readings scatter. The list shows a part of the results.

test: qHTS Assay for Modulators of miRNAs and/or Inhibitors of miR-21; details: HeLa miR-21-FLuc reporter, luciferase luminescence, 48 h; actives lower the signal; also: nearly all actives have a fitted effect of over 55% in size
Summary of the method: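 Compounds were titrated across several concentrations (up to approximately 40 uM) and incubated 48 hours with HeLa miR-21-FLuc reporter cells (miR-21 target sequence downstream of FLuc, endogenous miR-21). Readout was firefly luciferase luminescence after lytic detection reagent.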
Potency is read from the fitted curve at half-maximal effect.

Potency, active:
Cc1ccccc1-c1nnc(CN2CCC(C)CC2)o1 14.7 µM
CSc1n[nH]c(-c2ccc(C(F)(F)F)cc2)n1 7.36 µM
N/C(=N\OC(=O)c1ccco1)c1cccc(Br)c1 3.69 µM
COc1ccc(/C=N/N=C2/SCC(=O)N2Cc2ccccc2)cc1 2.07 µM
Cc1ccc(-n2c(C)c(C)c3c(NCCCO)ncnc32)cc1 7.36 µM
CCC(NC(=O)c1ccccc1NC(=O)c1ccc(OC)cc1)C(=O)N1CCCC1 (centres undefined) 6.56 µM
COc1ccc(OCC(=O)Nc2ccc(-c3nc4cc(C)c(C)cc4o3)cc2)cc1 0.131 µM
O=C(COc1ccc(Cl)cc1Cl)NC(=O)N1CCCCC1 6.56 µM
Cc1ccc2c(CN(C)Cc3cccc(F)c3)cc(=O)oc2c1 13.1 µM
CC1SCC(NC(=O)c2ccc(Cl)cc2)CS1 (centres undefined) 16.5 µM
CCCNC(=O)c1c(Cl)cnn1-c1ccc(C)cc1 4.14 µM
CCC(=O)Nc1ccc2c(c1)ncn2-c1ccccc1 7.36 µM
CC(=O)N1c2ccccc2Oc2cc3ccccc3cc21 9.27 µM
COc1cccc(/C=N/n2c(=O)[nH]c3ccccc32)c1OC 8.26 µM
Cc1cccc(CCNC(=O)c2ccc3c(c2)nc2n3CCOC2)c1 3.29 µM
Cc1ccc(C(=O)/C=C/c2ccc3c(c2)OCCO3)c(O)c1 18.5 µM
O=C(OCc1ccccn1)c1ccc(COc2ccc3ccccc3c2)o1 6.56 µM
CCCCC(=O)Nc1sc2c(c1C(N)=O)CCC2 11.7 µM
Cc1cc2nc(-c3cccc(NC(=O)COc4ccc(C(C)C)cc4)c3)oc2cc1C 0.369 µM
CCc1cc2cc(C(=O)Nc3ccc(F)cc3)sc2s1 1.65 µM
CC(C)(C)C(=O)Nc1nnc(CCc2ccccc2)s1 2.93 µM
COc1ccc2ccccc2c1/C=N/Nc1cccc(C(=O)O)c1 6.56 µM
O=C(Cn1nnc(-c2ccc3c(c2)OCO3)n1)Nc1ccccc1C(=O)O 14.7 µM
CC(C)n1c(/C=C/c2ccccc2)nc2ccccc21 6.56 µM
CCn1c(O)c(/C=C2\C=Nc3ccccc32)sc1=O 1.17 µM
CN1CCN(/N=C/c2ccc(Cl)c(Cl)c2)CC1 7.36 µM
CC(C)c1ccc(CNc2n[nH]c(-c3ccco3)n2)cc1 2.07 µM
CC(CNC(=O)c1ccc2c(c1)nc1n2CCOC1)c1ccccc1 (centres undefined) 13.1 µM
COc1ccc(Br)c(-c2nnc(CS(=O)(=O)c3ccccc3)o2)c1 14.7 µM
C/C(=C\C(=O)c1ccccc1)Nc1cccc(O)c1 4.65 µM
CCn1c(SCc2nc3ccccc3s2)nnc1-c1ccccc1 16.5 µM
O=C(Nc1nnc(-c2ccccc2F)s1)C1CCCO1 (centres undefined) 1.85 µM
COc1ccc(-c2cc3ccc(O)cc3oc2=O)cc1OC 18.5 µM
CC(C)(C)c1ccc(/C=C/C(=O)Nc2nncs2)cc1 0.369 µM
Brc1ccc(-c2cn3cc(Cc4ccccc4)sc3n2)cc1 0.329 µM
CC1=NN(C(=O)c2ccoc2C)C(O)(C(F)(F)F)C1 (centres undefined) 10.4 µM
Cc1ccc(NC(=O)C2CCCN(c3ncccn3)C2)cc1C (centres undefined) 14.7 µM
Cc1cccc2sc(NC(=O)C3CCCO3)nc12 (centres undefined) 13.1 µM
O=C(Nc1ccccc1)c1cc(-c2ccccc2Cl)no1 7.36 µM
COC(=O)c1sc(-c2ccc(C(C)(C)C)cc2)cc1NC(=O)CCC(=O)O 5.21 µM
O=C(Nc1nc2ccc(F)cc2s1)c1ccccn1 0.104 µM
CCN(CC)S(=O)(=O)c1cc(C(=O)Oc2cccc(-c3cnc4ccccc4n3)c2)ccc1Br 1.85 µM
CC12COC3(C(=O)Nc4ccc5ccccc5c4)CC1CCC32C (centres undefined) 7.36 µM
COc1ccc(N2C(=O)c3ccccc3NC2c2ccc(OC)c(Cn3nnc4ccccc43)c2)cc1 (centres undefined) 5.21 µM
Nc1c(C(=O)N/N=C/c2cccnc2)cnn1-c1ccccc1 16.5 µM
Cc1ccc2c(c1)COc1c3ccc(C(=O)N4CCCCC4)cc3nn1-2 3.69 µM
Cc1ccc2nc(NC(=S)NC(=O)c3ccco3)sc2c1 0.736 µM
CC1CCCN(c2ccc(C(=O)NCc3cccs3)cn2)C1 (centres undefined) 6.56 µM
Cc1ccc2oc(-c3ccc(C)c(NC(=O)/C=C/c4ccc(Cl)cc4)c3)nc2c1 3.69 µM
COc1ccc(NC(=S)Nc2cc(C)[nH]n2)cc1Cl 18.5 µM
Fc1cccc(/C=N/Nc2ncnc3nc[nH]c23)c1 1.65 µM
CC1CCC(NC(=O)CNC(=O)c2cccs2)CC1 (centres undefined) 3.29 µM
Fc1ccc(CSc2ccc(-c3ccco3)nn2)cc1 8.26 µM
CC(C)OC(=O)c1ccc2nc3ccccc3nc2c1 0.656 µM
COc1ccc(CNc2nc3nc(C)c(Cl)c(C)n3n2)cc1 16.5 µM
Cc1cccnc1Nc1nc(-c2ccc(O)cc2O)cs1 5.21 µM
N=c1nc(N)nc2n1NC(c1ccc(F)cc1)=CS2 16.5 µM
Cc1cccc(-c2cc3nc(C)cc(C)n3n2)c1 1.85 µM
CC(=O)C(C)Oc1ccc2c3c(c(=O)oc2c1)CCCCC3 (centres undefined) 2.93 µM
Cc1ccc(SCC(=O)N2CCc3ccccc32)cc1 14.7 µM
Cc1sc(NC(=O)C2C3CCC(O3)C2C(=O)O)nc1-c1ccc(CC(C)C)cc1 (centres undefined) 3.69 µM
Cc1ccc(-n2nnc(-c3nsc(NC(=O)c4ccccc4)n3)c2C)cc1 5.21 µM
Cn1c(COc2ccc(F)cc2)nc2ccccc21 2.93 µM
CSc1ccc(CNC(=O)c2ccc(NC(=O)c3nsc4ccccc34)cc2)cc1 0.585 µM
